Most compounds without a hit are left out; they make up all but 19% or so of the library.
SW480 rerep – A quantitative high throughput screen for small molecules that induce DNA re-replication in SW480 colon adenocarcinoma cells. SW480 DNA re-replication, Hoechst DNA content imaging, 48 h. hit rate 1.8% among 340,000. AID 624297, 2012. Potency, µM (titrated, usually from 46.1 µM), for inactives: at the highest dose re-replication activation, most hits filed as activators; further: potency means the concentration at half of the fitted maximal effect; % of control where 0% means no effect; nearly all actives have a fitted effect of over 55% in size
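250 cells/well; 23 nL cpd via pin tool; 48 hr, 37 C, 5% CO2; Hoechst 40 min; imager read of total nuclear intensity, ex 405/em 500-530 nm.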
IL1B secr inh – qHTS for Inhibitors of Inflammasome Signaling: IL-1-beta AlphaLISA Primary Screen; THP-1 LPS/ATP IL-1B secretion, AlphaLISA, 16 h; active compounds read low; activity change, % at 57.5 µM; hit rate 4.7% among 360,000; in the data active means activity change below about -50%; inconclusive means mostly about -30% to -49%; further: on the % scale 0 is the no-effect control and ±100 the full control effect
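Secreted IL-1B measured by AlphaLISA bead assay after 16 h compound exposure of THP-1 cells; compounds (final up to 57.5 uM) added 1 h before LPS (250 ng/mL) and ATP (1.25 mM) stimulation; lower signal means less secretion.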
DT40 TDP1 no CPT – qHTS for Inhibitors of human tyrosyl-DNA phosphodiesterase 1 (TDP1): qHTS in cells in absence of CPT; DT40 Tdp1-/- hTDP1 cells, no CPT, ATP luminescence, 48 h; Potency, µM (top dose mostly 46.2 µM), inactives show at the top dose activity change, negative = growth inhibition, actives largely listed as inhibitors; hit rate 15% among 420,000; AID 686978, 2013; further: potency means the concentration at half of the fitted maximal effect; on the % scale 0 is the no-effect control and ±100 the full control effect; nearly all actives have a fitted effect of over 55% in size
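Luminescent ATP content (CellTiter-Glo) served as the growth readout. Knockout chicken DT40 cells expressing human TDP1 were exposed to compounds without camptothecin for a minimum 48 hr at 37 °C.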
MCF10A rerep – A quantitative high throughput screen for small molecules that induce DNA re-replication in MCF 10a normal breast cells. MCF 10A DNA re-replication, Hoechst nuclear intensity, 48 h. Potency, µM (series often up to 46.1 µM), for the others: at the top dose activity, positive = re-replication, usual class: activators. hit rate 2.9% among 350,000. AID 624296, 2012; further: potency means the concentration at half of the fitted maximal effect; % of control where 0% means no effect; nearly all actives have a fitted effect of over 50% in size
Chronic BCR inh – qHTS Assay to Find Inhibitors of Chronic Active B-Cell Receptor Signaling. ABC-DLBCL IkBa-CBG/CBR reporter, luminescence ratio, 4 h. Potency, µM (top dose mostly 46.1 µM), without a hit: at the highest dose activity change, negative = inhibition, most hits filed as inhibitors. hit rate 0.05% among 340,000; active means well fitted inhibition curve with a large enough effect in the signal ratio, with a control signal flat, not every such curve was filed as active; inconclusive means small, poorly fitted or top-dose-only effect, or effect the other way, or a change in a side signal; the % refers to the signal ratio;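 further: potency means the concentration at half of the fitted maximal effect; plate controls were basal doxycycline-induced cells for no effect and cells given 10 µM MG132 for full effect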
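Cell line TMD8 (human ABC DLBCL), stably expressing tet-inducible CBG68-IkBa fusion and CBR; IMDM/0.5% FBS; cpd up to 46 uM; dox induction, 4 h, 37C/5% CO2; dual luminescence; green/red ratio; MG132 control.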
TDP1 cell CPT – qHTS for Inhibitors of human tyrosyl-DNA phosphodiesterase 1 (TDP1): qHTS in cells in presence of CPT; AID 686979, 2013; Potency, µM (top dose mostly 46.2 µM), without a hit: top-dose activity change, negative = growth inhibition, usual class: inhibitors; chicken DT40 Tdp1-/-;hTDP1 cells + 20 nM CPT, ATP luminescence, 48 h; hit rate 12% among 420,000; further: potency means the concentration at half of the fitted maximal effect; on the % scale 0 is the no-effect control and ±100 the full control effect; nearly all actives have a fitted effect of over 55% in size
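Chicken DT40 Tdp1-/- cells stably complemented with human TDP1 were seeded at 400 cells/well in medium containing 20 nM camptothecin, exposed to pin-transferred compounds, and grown at 37 °C for at least 48 hr. Viability was read as ATP luminescence.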
The depositor's hits bear a star; ? = inconclusive; . = not tested or not shown; [ ] = another dose, or the depositor's remark. Unless noted, the call rests on the fitted dose curve; in most records, active means well fitted curve in the direction sought with a large enough effect; inconclusive means small, poorly fitted or top-dose-only effect, or another doubt; inactive means no such curve, though single readings can be large; an effect the other way counts as inactive or inconclusive.

SMILES	SW480 rerep	IL1B secr inh	DT40 TDP1 no CPT	MCF10A rerep	Chronic BCR inh	TDP1 cell CPT
Cc1sc2nc3c(C(=O)N4CCCC4)cc(C(=O)c4ccccc4O)cn3c(=O)c2c1C	3.3%	?	13µM*	9.4%	?	?
Cc1ccc(NC(=O)c2cc(S(=O)(=O)N3CCC4(CC3)OCCO4)ccc2F)cc1Cl	.	.	14.6µM*	.	?	8.2µM*
COCCCNC(=S)N/N=C/c1ccc(N(C)C)cc1Cl	29.1µM*	-2.1	?	?	?	3.3%
CCCNC(=O)Cn1nc(-c2ccccc2OC)ccc1=O	.	7.2	-9.1%	.	.	-3.5%
Cc1ccc(CS(=O)(=O)c2nc3c(c(N(C)C)n2)CCCC3)cc1	0.6%	-78.6*	-6.4%	4.9%	-0.5%	14.4%
CCN(CC(=O)Nc1ccc(NC(C)=O)cc1)C(=O)/C=C/c1cn(-c2ccccc2)nc1-c1ccc(F)cc1	-15.5%	15.8	-1.1%	9.6%	0.6%	2.4%
CCN(CC)c1ccc(C(NC(=O)C(C)C)c2ccc3cccnc3c2O)cc1 (configuration not stated)	.	80.5	2.91µM*	.	.	2.91µM*
Cc1ccc(CC2(C)C(=O)Nc3c(Cl)ccc(Cl)c32)cc1 (configuration not stated)	.	53.1	16.4µM*	.	.	?
CC(C)Oc1ccc(/C(O)=C2/C(=O)C(=O)N(CCN3CCNCC3)C2c2ccc(C(C)C)cc2)cc1 (configuration not stated)	-9.6%	14.7	17.1%	-7.9%	-1.3%	6.8%
Cc1cc2c(cc1C)-c1nnnn1C(N1CCCC1)C(=O)N2 (configuration not stated)	.	19.0	?	.	.	?
CCOC(=O)N1CCN(S(=O)(=O)c2ccc(C(=O)N(CCCN(C)C)c3nc4c(C)c(C)ccc4s3)cc2)CC1	1.9%	?	?	1.9%	1.4%	?
Cc1nc2nc(SCC(=O)O)nn2c(C)c1Cc1c(F)cccc1Cl	5.1%	12.1	4.9%	4.2%	8.6%	4.8%
Cc1c(Cl)c([N+](=O)[O-])nn1CCCC(=O)Nc1cc(Oc2ccccc2)cc([N+](=O)[O-])c1	-18.6%	20.8	?	-1.5%	7.4%	20.6µM*
COc1cccc(-c2nc(NCc3cccs3)c3ccccc3n2)c1	.	.	-13.5%	.	.	?
Cc1ccccc1/C=c1\s/c(=C\C(=O)C(C)(C)C)[nH]c1=O	?	36.5	10.3µM*	16.4µM*	5.7%	13µM*
Clc1ccccc1N1CCN(Cc2c[nH]c3ccccc23)CC1	-0.8%[9.22 µM]	-80.6*	5.17µM*	?	.	2.59µM*
Clc1ccc(Nc2ncnc3c2cnn3-c2ccccc2)cc1	-1.1%	-53.2*	?	-1.0%	14.4%	?
CN(Cc1ccccc1)C(=O)Cn1c(=O)c2cccn2c2ccc(F)cc21	.	.	6.51µM*	.	.	23.1µM*
CC1Sc2ccc(S(=O)(=O)NCCc3ccc(Cl)cc3)cc2NC1=O (configuration not stated)	1.6%	19.3	?	-0.3%	?	-24.3%
Cc1ccc(-n2nc(C)c3c(C)c(CCC(=O)NCCCOC(C)C)c(C)nc32)cc1	-6.2%	20.4	?	25.6%	?	23.1µM*
CC(C)Cn1c(=O)c2ccccc2n2c(CCC(=O)NC(C)c3ccccc3)nnc12 (configuration not stated)	.	.	-2.4%	.	.	5.6%
COc1ccccc1-c1sc2cc3c(cc2c1-c1ccc(OCCN2CCCCC2)cc1)OCO3	5.3%	?	11.6µM*	10.3µM*	-1.6%	16.4µM*
Cc1cccc(NC(=O)/C(C#N)=C/c2ccc(Cl)cc2)n1	1.7%	-2.4	-16.2%	22.6%	11.4%	-13.2%
Cc1ccc(Nc2c(-c3ccc(N4CCOCC4)cc3)nc3ccc(Cl)cn23)cc1	.	.	-21.1%	.	.	-20.1%
N#Cc1c(-c2ccccc2)cc(-c2ccccc2)nc1SCC(O)CS(=O)(=O)Cc1ccc(Cl)cc1 (configuration not stated)	.	.	3.26µM*	.	.	8.2µM*
SMILES	SW480 rerep	IL1B secr inh	DT40 TDP1 no CPT	MCF10A rerep	Chronic BCR inh	TDP1 cell CPT
CC1CC(C)CN(C(=O)CSc2nnc(-c3ccc(Cl)cc3)o2)C1 (configuration not stated)	-6.3%	-16.7	18.4µM*	5.0%	?	?
COc1ccc(C(=O)/C=C/Nc2ccc(NC(C)=O)cc2)cc1OC	-9.0%	-10.4	?	2.1%	-4.2%	16.4µM*
CN(CC1CCOCC1)C(=O)CC1C(=O)NCCN1C/C=C/c1ccccc1 (configuration not stated)	-7.7%	-14.8	-16.3%	?	2.1%	24.4%
Nc1ncnc2nc(SCC(=O)Nc3cccc(C(F)(F)F)c3)[nH]c12	-6.6%	20.7	-6.1%	9.3%	-9.1%	-14.2%
Cc1ccc(S(=O)(=O)c2nnn3c2nc(N2CCN(c4cccc(C)c4C)CC2)c2ccccc23)cc1C	.	.	-0.4%	.	.	-8.3%
COc1cc(NC(=O)CSCC(=O)N(C)C2CCCCC2)cc(OC)c1	-1.3%	1.1	-19.1%	3.3%	-0.1%	-15.7%
Cc1ccccc1Oc1cc(NC(=O)Cn2cnc([N+](=O)[O-])c2)cc([N+](=O)[O-])c1	0.1%	0.5	?	-3.9%	?	16.4µM*
O=C(NCc1ccccc1Cl)NCc1noc2ccccc12	.	.	9.2µM*	.	.	?
CCN(CC)C(C)C#CCC(c1ccccc1)c1ccccc1 (configuration not stated)	.	.	.	.	6.6%	.
COCCOC(=O)c1[nH]c2c(c1C)C(=O)CC(c1cc(OC)ccc1OC)C2 (configuration not stated)	13µM*	36.3	2.59µM*	?	0.2%	2.91µM*
O=C(NCCCc1ccccc1)c1cc(COc2ccc(F)cc2Cl)on1	-12.8%	?	?	18.5%	0.6%	20.6µM*
O=C(Cc1ccc([N+](=O)[O-])cc1)N1N=C(c2ccncc2)CC1(O)C(F)(F)F (configuration not stated)	-64.2%	8.8	?	18.2%	0.7%	20.6µM*
O=C(CNc1cccc(S(=O)(=O)N2CCCC2)c1)Nc1cccc(Br)c1	0.0%	-2.9	20.6µM*	23.2%	4.8%	?
